In assay [1] the target is T1, 3-phosphoinositide-dependent protein kinase 1 (Homo sapiens) (UniProt O15530).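 Further: values are mean inhibition of PDK1.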
T1 sequence (whole entry): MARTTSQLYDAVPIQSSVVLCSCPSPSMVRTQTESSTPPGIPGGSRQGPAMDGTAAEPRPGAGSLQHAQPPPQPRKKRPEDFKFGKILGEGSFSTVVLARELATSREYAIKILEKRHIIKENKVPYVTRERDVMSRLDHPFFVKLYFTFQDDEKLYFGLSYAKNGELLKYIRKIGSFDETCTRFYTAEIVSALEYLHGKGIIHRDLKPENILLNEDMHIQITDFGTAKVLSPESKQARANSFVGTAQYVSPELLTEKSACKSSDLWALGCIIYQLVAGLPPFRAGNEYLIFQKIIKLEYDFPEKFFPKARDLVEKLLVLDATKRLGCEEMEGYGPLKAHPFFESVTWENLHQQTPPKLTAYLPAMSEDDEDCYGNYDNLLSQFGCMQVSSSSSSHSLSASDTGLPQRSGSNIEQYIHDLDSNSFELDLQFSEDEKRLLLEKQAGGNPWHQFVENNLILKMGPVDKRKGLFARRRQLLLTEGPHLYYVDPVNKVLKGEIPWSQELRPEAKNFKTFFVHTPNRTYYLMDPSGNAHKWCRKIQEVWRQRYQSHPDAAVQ
As to conditions: at 0.1 µM.

Assay [2] concerns the target cAMP-dependent protein kinase catalytic subunit alpha (Homo sapiens) (UniProt P17612). As to conditions: at 0.1 µM.
For assay [3] the target is unchanged. As to conditions: at 1 µM.
Assay [4] deals with Protein kinase C alpha type (Homo sapiens) (UniProt P17252). As to conditions: at 0.1 µM.
Assay [5] has the same target. Conditions: at 1 µM.
Assay [6] addresses Protein kinase C beta type (Homo sapiens) (UniProt P05771). As to conditions: at 0.1 µM.
For assay [7] the target is unchanged. Conditions: at 1 µM.
In assay [8] the target is Protein kinase C eta type (Homo sapiens) (UniProt P24723). Conditions: at 0.1 µM.
Protein kinase C eta type (Homo sapiens), sequence (P24723 whole entry): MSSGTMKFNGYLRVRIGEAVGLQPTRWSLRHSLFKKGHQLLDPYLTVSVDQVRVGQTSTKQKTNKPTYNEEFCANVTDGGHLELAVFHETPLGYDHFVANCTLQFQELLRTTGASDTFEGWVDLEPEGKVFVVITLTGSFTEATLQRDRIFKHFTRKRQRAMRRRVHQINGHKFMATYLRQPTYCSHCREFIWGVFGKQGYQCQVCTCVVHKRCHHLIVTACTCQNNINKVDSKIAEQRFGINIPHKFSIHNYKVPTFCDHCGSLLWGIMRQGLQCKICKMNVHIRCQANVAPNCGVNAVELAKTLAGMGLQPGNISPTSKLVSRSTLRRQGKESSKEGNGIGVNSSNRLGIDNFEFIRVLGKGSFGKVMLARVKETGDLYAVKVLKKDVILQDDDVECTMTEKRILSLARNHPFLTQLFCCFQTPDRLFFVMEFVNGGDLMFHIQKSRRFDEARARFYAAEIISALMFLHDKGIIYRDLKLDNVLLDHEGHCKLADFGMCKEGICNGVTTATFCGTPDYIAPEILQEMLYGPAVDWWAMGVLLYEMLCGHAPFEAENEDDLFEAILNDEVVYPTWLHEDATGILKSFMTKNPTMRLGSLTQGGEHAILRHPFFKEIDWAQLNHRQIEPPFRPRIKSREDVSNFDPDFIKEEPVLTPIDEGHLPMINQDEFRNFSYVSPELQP
Assay [9] has the same target. Conditions: at 1 µM.
In assay [10] the target is Protein kinase C gamma type (Homo sapiens) (UniProt P05129). As to conditions: at 0.1 µM.
Assay [11] shares this target. As to conditions: at 1 µM.
Assay [12] has as its target T2, Protein kinase C iota type (Homo sapiens) (UniProt P41743).
T2 sequence (whole entry): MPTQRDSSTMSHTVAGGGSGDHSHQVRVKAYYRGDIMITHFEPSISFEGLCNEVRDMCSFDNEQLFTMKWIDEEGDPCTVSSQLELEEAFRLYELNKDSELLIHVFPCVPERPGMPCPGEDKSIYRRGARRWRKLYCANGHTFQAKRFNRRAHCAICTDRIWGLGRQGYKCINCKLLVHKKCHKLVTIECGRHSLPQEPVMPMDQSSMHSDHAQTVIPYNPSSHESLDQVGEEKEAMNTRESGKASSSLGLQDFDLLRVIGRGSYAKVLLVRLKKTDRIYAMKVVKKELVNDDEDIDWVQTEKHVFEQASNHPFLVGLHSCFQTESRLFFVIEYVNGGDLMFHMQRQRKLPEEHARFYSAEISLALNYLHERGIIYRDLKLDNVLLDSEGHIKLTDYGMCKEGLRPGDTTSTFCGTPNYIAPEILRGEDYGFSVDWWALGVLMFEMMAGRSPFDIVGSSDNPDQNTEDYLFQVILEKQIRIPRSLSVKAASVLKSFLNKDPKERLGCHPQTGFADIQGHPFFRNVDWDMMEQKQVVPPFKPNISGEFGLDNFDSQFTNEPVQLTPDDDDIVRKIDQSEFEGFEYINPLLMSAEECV
As to conditions: at 0.1 µM.

Assay [13] deals with T2, Protein kinase C iota type (Homo sapiens). As to conditions: at 1 µM.
In assay [14] the target is Protein kinase C theta type (Homo sapiens) (UniProt Q04759). As to conditions: at 0.1 µM.
Protein kinase C theta type (Homo sapiens), sequence (Q04759 whole entry, looked up): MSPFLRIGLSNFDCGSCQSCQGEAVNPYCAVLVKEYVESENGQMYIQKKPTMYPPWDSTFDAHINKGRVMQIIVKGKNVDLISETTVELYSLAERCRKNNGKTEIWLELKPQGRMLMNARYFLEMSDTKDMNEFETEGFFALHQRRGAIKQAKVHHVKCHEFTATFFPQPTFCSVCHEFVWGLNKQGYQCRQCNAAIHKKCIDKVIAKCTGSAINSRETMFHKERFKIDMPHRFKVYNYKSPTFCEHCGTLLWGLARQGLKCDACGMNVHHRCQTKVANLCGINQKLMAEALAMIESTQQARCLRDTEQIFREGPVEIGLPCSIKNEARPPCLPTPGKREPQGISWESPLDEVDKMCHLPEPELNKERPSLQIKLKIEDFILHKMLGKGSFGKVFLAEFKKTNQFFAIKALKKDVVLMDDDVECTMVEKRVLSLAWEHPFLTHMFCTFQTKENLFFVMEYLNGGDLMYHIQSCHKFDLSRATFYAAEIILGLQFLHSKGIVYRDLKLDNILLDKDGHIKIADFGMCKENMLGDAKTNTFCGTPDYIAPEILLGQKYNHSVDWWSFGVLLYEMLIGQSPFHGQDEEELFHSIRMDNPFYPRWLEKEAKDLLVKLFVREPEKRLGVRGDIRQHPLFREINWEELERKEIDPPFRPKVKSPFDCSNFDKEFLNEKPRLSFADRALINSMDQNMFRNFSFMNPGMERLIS
Assay [15] has the same target. Conditions: at 1 µM.
In assay [16] the target is Protein kinase C beta type (Homo sapiens) (UniProt P05771). As to conditions: at 0.1 µM. This is another data set of the same source.
Protein kinase C beta type (Homo sapiens), sequence (P05771 2-671 limits assumed): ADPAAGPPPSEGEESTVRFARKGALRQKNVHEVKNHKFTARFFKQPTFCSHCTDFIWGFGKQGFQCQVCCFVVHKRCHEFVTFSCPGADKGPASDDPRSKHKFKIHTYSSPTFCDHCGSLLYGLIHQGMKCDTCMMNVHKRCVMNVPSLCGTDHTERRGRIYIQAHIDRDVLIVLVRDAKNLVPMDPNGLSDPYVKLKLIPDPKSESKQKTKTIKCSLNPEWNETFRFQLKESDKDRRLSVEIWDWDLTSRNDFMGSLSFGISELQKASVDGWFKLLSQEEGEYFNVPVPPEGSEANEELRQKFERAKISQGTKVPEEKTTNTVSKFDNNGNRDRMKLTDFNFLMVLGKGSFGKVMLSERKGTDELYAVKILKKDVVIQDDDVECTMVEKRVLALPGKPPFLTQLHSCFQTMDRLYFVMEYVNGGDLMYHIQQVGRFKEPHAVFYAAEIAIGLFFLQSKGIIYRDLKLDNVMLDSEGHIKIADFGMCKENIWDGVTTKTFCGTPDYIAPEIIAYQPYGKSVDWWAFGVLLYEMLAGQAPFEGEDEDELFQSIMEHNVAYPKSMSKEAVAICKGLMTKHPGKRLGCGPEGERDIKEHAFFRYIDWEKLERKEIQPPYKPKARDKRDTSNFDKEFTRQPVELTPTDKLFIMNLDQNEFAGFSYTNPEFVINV
Assay [17] shares this target. As to conditions: at 1 µM. This is another data set of the same source.
In assay [18] the target is T3, Serine/threonine-protein kinase D1 (Homo sapiens) (UniProt Q15139).
T3 sequence (whole entry): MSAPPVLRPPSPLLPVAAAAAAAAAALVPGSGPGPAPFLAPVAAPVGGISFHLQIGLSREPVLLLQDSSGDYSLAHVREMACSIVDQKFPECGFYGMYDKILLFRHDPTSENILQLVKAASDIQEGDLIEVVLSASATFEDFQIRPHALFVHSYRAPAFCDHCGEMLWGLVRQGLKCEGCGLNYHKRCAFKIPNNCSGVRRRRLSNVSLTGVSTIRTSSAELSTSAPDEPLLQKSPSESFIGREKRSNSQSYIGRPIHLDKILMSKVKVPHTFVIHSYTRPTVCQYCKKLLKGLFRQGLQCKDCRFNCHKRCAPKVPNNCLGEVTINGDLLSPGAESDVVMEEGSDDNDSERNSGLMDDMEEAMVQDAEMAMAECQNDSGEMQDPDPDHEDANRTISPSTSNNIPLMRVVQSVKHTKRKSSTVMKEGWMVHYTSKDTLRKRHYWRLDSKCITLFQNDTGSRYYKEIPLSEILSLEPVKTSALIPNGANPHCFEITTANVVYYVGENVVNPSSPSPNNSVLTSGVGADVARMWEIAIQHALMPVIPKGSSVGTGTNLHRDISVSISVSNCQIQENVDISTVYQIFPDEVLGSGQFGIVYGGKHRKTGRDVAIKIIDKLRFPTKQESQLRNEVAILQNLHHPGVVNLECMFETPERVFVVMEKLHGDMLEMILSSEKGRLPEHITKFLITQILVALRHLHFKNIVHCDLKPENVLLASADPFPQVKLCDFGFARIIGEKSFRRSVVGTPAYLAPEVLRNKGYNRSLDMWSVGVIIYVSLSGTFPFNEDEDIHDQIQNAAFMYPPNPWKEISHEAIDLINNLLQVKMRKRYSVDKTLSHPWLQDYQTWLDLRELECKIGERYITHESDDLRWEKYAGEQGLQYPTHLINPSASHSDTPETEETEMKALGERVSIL
As to conditions: at 0.1 µM.

For assay [19], the target named is T3, Serine/threonine-protein kinase D1 (Homo sapiens). Conditions: at 1 µM.
Assay [20] deals with T4, Serine/threonine-protein kinase D2 (Homo sapiens) (UniProt Q9BZL6).
T4 sequence (whole entry): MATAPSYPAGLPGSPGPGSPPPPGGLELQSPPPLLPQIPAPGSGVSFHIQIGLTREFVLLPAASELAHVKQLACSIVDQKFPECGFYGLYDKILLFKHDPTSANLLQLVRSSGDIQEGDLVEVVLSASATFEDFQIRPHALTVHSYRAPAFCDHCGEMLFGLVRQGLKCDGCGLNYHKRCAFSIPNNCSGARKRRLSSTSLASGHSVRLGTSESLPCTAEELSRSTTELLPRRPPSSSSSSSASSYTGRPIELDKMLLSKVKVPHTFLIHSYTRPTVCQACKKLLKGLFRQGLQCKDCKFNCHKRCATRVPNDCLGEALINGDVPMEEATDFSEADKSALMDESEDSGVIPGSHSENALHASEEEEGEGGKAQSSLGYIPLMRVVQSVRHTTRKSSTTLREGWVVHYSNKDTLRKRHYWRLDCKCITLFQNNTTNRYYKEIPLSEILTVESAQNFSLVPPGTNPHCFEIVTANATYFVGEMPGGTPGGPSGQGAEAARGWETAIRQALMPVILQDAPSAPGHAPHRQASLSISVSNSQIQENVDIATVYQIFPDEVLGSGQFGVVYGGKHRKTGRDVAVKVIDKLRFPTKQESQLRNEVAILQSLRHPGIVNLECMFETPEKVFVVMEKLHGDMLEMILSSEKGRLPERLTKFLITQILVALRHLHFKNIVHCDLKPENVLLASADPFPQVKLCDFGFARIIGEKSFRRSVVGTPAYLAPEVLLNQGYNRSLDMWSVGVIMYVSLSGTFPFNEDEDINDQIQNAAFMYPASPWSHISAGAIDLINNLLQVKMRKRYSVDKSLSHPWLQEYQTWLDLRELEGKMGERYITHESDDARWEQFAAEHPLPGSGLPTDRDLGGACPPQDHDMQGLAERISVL
As to conditions: at 0.1 µM.

Structures are written as SMILES.

`COc1cccc(COc2cc(-n3cnc4ccccc43)sc2C(N)=O)c1`: the inhibition in [1] was 12.1%; in [2] it was 2.47%; in assay [3], 0.86%; in assay [4], -0.54%; in [5], 0%; in [6] it was -0.69%. For the same molecule, the inhibition in assay [7] is 0.94%; in assay [8], 0.43%; in assay [9], 1.12%; in [10], 1.09%; in assay [11] it was 3.94%; in assay [12], -0.74%. Further, the inhibition is -0.85% in assay [13]; 1.23% in assay [14]; 1.18% in assay [15]; 0.72% in assay [16]; 1.77% in assay [17]; 0.37% in [18]. The inhibition amounted to 1.82% in assay [19] and 1.64% in assay [20].
For the molecule `NC(=O)c1sc(-n2cnc3cc(C(F)(F)F)ccc32)cc1OCc1ccccc1Br`, the inhibition in assay [1] is 2.62%; in assay [2], 2.16%; in [3] it was 1.95%; in assay [4], 0.19%; in assay [5], 1.07%; in [6], 0.86%. The inhibition was -1.32% in assay [7]; 3.02% in assay [8]; -0.28% in [9]; 0.48% in [10]; 2.52% in assay [11]; 0.97% in assay [12]. Further, the inhibition in [13] turned out to be 0.63%; in assay [14] it was 0.18%; in assay [15] it was 0.55%; in [16], 0.4%; in [17] it was 0.57%; in assay [18], 1.33%. The inhibition in assay [19] was found to be 1.94%; in assay [20] it was 1.96%.
With `Fc1ccc(-c2ncn(C3CCNCC3)c2-c2ccnc(Oc3ccccc3)n2)cc1`, the inhibition in [1] is 0.7%; in assay [2], 7.46%; in [3] it was 43.6%; in assay [4], -3.5%; in assay [5], -0.8%; in assay [6] it was 0.95%. Moreover, the inhibition was found to be 8.43% in assay [7]; 3.65% in assay [8]; 1.37% in [9]; 0.03% in [10]; 2.28% in assay [11]; 0.81% in [12]. Further, the inhibition was 1.84% in [13]; 1.21% in assay [14]; 1.59% in assay [15]; 1.22% in assay [16]; 5.65% in assay [17]; -1.04% in assay [18]. Moreover, the inhibition in assay [19] was 0.79%; in [20] it was -1.14%.
As to `CCn1c(-c2nonc2N)nc2c(C#CC(C)(C)O)ncc(OCC3CCNCC3)c21`, the inhibition in assay [1] was 2.18%; in assay [2] it was 44.1%; in [4], -1.9%; in assay [5], 13.4%; in assay [6], 29.9%; in assay [7], 64.4%. In addition, the inhibition in [8] is 83.7%; in assay [9] it was 97.8%; in assay [10], 6.74%; in assay [11] it was 39.9%; in assay [12] it was -0.7%; in assay [13], 13.5%. Also, the inhibition in [14] is 21.5%; in assay [15], 65.5%; in assay [16], 8.97%; in assay [17], 37.6%; in [18] it was -0.45%; in assay [19], 6.01%. Besides, in assay [20], the inhibition is -0.27%.
On to `Nc1nonc1-c1nc2cnccc2n1C1CCCCC1`, for which the inhibition in assay [1] was 0.3%; in [2], 19.5%; in assay [4], 2.45%; in assay [5] it was 38.4%; in assay [6] it was 31%; in assay [7], 65.3%. The inhibition is 42.3% in assay [8]; 88.5% in assay [9]; 8.45% in [10]; 49% in assay [11]; -0.01% in [12]; 4.76% in [13]. Besides, the inhibition in [14] was 10.3%; in assay [15] it was 55.2%; in assay [16], 6.66%; in [17] it was 33.7%; in assay [18], -0.73%; in assay [19], 2.75%. In addition, in assay [20], the inhibition is -1.07%.
As for `Cc1cc(-c2ccco2)cc(C)c1/C=C/c1cncc(-c2nn[nH]n2)c1`, the inhibition is -0.25% in assay [1]; -2.7% in assay [2]; 1.88% in assay [3]; 0.15% in [4]; 0.97% in [5]; -0.49% in assay [6]. The inhibition is 0.6% in assay [7]; 1.26% in [8]; 2.42% in [9]; 0.18% in assay [10]; 1.85% in assay [11]; 0.32% in [12]. The inhibition is -0.83% in [13]; 0.29% in assay [14]; -0.04% in assay [15]; -0.04% in [16]; -0.06% in assay [17]; 0.58% in [18]. Also, the inhibition was determined as 2.09% in assay [19] and 0.97% in [20].
In the case of `CCn1c(-c2nonc2N)nc2c(C#CC(C)(C)O)nc(O[C@@H](CN)c3ccccc3)cc21`, the inhibition in [1] worked out at 3.51%; in assay [2], 80.3%; in assay [3], 81.6%; in assay [4], 15.8%; in [5], 69.7%; in assay [6] it was 44.8%. Also, the inhibition is 71.4% in assay [7]; 96.3% in assay [8]; 99% in assay [9]; 54.7% in assay [10]; 81.1% in [11]; 3.68% in assay [12]. The inhibition in [13] worked out at 26.4%; in [14] it was 73.5%; in assay [15], 84.8%; in assay [16], 49.2%; in [17], 80.5%; in assay [18], 8.23%. Moreover, the inhibition was determined as 61.6% in assay [19] and 9.02% in [20].

As a reminder, the inhibition is the drop in the measured response relative to a control, in per cent.

The values are drawn from ChEMBL document CHEMBL1961873, “Compounds: GSK PKIS; Assays: Nanosyn kinase panel” (2012).
